Results taken from PMC7862700, “An all-to-all approach to the identification of sequence-specific readers for epigenetic DNA modifications on cytosine”.

Experiments:
Test in all cases: DAPPL (digital affinity profiling via proximity ligation, sequencing); 10 mM Tris-HCl pH 7.5, 50 mM NaCl, 1 mM DTT, 4% glycerol, room temperature, 30 min; GST-TFs on glutathione beads, 16-mer random dsDNA library, 0.1% formaldehyde crosslink after washing; high values mean tight binding
Details in all cases: protein: recombinant; tags: N-terminal GST; dsDNA, one strand shown
FLI1 = target: T1, FLI1 (Homo sapiens, UniProt Q01543 1-452)
T1 sequence: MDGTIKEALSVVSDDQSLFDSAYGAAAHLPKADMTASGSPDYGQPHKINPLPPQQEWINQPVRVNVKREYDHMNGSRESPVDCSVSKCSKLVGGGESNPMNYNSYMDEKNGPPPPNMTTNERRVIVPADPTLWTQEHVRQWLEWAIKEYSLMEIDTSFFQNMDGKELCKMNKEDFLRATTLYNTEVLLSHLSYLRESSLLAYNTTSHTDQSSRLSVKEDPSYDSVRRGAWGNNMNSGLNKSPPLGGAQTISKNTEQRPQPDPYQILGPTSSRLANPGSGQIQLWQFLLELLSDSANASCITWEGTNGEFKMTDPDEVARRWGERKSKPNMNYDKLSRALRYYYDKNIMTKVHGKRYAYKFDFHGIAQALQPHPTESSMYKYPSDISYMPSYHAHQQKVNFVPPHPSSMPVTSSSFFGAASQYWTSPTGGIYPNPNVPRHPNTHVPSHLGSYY
In short: (§1)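 GST fusions of human transcription factors were expressed in yeast and captured with glutathione beads. Once given DNA barcodes and pooled alongside a tag-only sample, they were incubated for 30 min at room temperature with 200 nmole of a random double-stranded 16-mer DNA library in Tris/NaCl/DTT/glycerol buffer, then washed, crosslinked (0.1% formaldehyde), proximity-ligated, PCR-amplified and sequenced on an Illumina NextSeq500. The binding signal of each hexamer is its read frequency for a factor divided by its frequency for the tag-only sample.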

ELK1 = target: T2, ELK1 (Homo sapiens, UniProt P19419 1-428)
T2 sequence: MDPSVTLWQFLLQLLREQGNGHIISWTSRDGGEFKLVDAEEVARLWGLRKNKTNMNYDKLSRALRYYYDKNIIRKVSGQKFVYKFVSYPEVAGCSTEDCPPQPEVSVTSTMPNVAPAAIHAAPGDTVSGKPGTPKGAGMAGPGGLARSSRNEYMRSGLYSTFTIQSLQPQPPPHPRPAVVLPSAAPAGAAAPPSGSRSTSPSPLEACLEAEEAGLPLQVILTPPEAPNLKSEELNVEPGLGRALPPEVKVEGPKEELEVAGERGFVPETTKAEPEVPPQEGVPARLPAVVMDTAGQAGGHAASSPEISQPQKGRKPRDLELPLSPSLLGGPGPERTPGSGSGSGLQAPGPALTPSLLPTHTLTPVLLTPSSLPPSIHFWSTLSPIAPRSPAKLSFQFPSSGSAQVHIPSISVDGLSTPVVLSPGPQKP
In short: as §1

GABPA = target: T3, GABPA (Homo sapiens, UniProt Q06546 1-454)
T3 sequence: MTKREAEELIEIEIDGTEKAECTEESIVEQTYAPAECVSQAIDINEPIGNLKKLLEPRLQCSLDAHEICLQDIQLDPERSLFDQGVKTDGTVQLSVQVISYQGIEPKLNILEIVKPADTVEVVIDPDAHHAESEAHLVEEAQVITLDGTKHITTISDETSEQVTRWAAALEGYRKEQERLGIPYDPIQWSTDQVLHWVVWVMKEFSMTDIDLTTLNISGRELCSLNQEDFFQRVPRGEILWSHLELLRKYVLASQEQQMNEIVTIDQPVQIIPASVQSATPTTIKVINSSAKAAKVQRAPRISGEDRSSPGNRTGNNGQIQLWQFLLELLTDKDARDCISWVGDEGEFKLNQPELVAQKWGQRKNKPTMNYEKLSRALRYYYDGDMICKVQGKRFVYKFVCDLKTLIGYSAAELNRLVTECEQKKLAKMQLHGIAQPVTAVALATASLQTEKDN
In short: as §1

ERG = target: T4, ERG (Homo sapiens, UniProt P11308 1-479)
T4 sequence: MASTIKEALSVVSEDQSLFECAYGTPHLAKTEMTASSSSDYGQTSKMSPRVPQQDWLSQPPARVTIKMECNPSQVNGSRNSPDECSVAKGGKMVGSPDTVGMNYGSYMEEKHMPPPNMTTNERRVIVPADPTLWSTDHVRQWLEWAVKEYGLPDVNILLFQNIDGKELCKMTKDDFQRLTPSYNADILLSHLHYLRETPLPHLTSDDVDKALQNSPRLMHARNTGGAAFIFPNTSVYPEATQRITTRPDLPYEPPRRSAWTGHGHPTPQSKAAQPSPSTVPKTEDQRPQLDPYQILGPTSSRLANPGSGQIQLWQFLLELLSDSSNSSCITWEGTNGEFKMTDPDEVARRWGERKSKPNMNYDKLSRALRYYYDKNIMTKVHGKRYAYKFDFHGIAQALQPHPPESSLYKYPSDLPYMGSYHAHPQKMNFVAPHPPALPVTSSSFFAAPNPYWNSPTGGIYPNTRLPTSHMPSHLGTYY
In short: as §1

ELF1 = ELF1 (Homo sapiens, UniProt P32519 1-619)
In short: as §1

EHF = target: T5, EHF (Homo sapiens, UniProt Q9NZC4 1-300)
T5 sequence: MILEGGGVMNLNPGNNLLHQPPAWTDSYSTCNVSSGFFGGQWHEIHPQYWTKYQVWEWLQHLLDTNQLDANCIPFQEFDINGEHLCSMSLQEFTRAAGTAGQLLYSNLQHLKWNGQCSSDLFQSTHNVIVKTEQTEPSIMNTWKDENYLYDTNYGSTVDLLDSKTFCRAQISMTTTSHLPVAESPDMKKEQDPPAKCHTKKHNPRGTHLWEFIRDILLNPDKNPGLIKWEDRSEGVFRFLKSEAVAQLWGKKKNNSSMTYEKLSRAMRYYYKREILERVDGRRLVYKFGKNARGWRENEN
In short: as §1

SPI1 = SPI1 (Homo sapiens, UniProt P17947 1-270)
In short: as §1

SPIB = SPIB (Homo sapiens, UniProt Q01892 1-262)
In short: as §1

ELK3 = target: T6, ELK3 (Homo sapiens, UniProt P41970 1-407)
T6 sequence: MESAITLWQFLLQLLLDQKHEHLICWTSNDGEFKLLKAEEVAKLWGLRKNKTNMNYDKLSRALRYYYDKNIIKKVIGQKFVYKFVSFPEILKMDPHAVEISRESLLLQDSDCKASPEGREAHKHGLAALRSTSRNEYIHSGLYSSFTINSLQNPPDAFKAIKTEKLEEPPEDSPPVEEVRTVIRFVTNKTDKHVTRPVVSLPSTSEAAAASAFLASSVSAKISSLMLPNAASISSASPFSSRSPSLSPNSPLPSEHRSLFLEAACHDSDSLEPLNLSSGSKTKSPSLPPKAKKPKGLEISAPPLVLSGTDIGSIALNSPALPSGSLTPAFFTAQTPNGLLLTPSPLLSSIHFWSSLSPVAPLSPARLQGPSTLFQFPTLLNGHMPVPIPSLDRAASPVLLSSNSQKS
In short: as §1

Chain of SPIB (Q01892 whole entry): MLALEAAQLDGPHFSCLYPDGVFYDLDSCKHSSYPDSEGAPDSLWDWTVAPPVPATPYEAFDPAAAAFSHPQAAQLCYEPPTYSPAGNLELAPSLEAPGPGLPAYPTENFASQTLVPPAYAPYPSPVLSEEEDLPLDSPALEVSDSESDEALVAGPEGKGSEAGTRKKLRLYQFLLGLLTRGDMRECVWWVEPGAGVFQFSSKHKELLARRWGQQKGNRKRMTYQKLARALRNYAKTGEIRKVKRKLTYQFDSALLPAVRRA
Chain of ELF1 (P32519 whole entry): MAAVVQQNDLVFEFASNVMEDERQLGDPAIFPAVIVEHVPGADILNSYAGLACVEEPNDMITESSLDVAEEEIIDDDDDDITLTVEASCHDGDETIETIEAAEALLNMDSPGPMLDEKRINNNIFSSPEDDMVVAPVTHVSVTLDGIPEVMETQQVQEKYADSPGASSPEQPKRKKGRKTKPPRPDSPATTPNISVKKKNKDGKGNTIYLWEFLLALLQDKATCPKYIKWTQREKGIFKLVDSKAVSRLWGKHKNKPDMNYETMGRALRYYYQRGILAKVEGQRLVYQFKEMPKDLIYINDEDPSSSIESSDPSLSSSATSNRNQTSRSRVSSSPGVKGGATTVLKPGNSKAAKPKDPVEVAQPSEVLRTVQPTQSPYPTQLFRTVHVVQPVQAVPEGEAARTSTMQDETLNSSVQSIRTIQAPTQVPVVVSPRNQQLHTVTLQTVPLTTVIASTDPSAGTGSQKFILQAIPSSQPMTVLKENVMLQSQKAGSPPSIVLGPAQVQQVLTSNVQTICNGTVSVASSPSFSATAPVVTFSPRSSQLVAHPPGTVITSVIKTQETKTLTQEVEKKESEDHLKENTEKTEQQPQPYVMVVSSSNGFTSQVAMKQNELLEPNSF

Sequence	binding signal (FLI1)	binding signal (ELK1)	binding signal (GABPA)	binding signal (ERG)	binding signal (ELF1)	binding signal (EHF)	binding signal (SPI1)	binding signal (SPIB)	binding signal (ELK3)
ACGTTA	1.11 fold enrichment (6-mer frequency, TF over GST control)	1.14 fold enrichment (6-mer frequency, TF over GST control)	1.11 fold enrichment (6-mer frequency, TF over GST control)	1.21 fold enrichment (6-mer frequency, TF over GST control)	1.19 fold enrichment (6-mer frequency, TF over GST control)	1.11 fold enrichment (6-mer frequency, TF over GST control)	1.19 fold enrichment (6-mer frequency, TF over GST control)	1.06 fold enrichment (6-mer frequency, TF over GST control)	1.3 fold enrichment (6-mer frequency, TF over GST control)
TGCCGC	1.33 fold enrichment (6-mer frequency, TF over GST control)	1.3 fold enrichment (6-mer frequency, TF over GST control)	1.33 fold enrichment (6-mer frequency, TF over GST control)	1.24 fold enrichment (6-mer frequency, TF over GST control)	1.28 fold enrichment (6-mer frequency, TF over GST control)	1.28 fold enrichment (6-mer frequency, TF over GST control)	1.37 fold enrichment (6-mer frequency, TF over GST control)	1.36 fold enrichment (6-mer frequency, TF over GST control)	1.26 fold enrichment (6-mer frequency, TF over GST control)
ATACTA	1.16 fold enrichment (6-mer frequency, TF over GST control)	1.11 fold enrichment (6-mer frequency, TF over GST control)	1.25 fold enrichment (6-mer frequency, TF over GST control)	1.17 fold enrichment (6-mer frequency, TF over GST control)	1.21 fold enrichment (6-mer frequency, TF over GST control)	1.22 fold enrichment (6-mer frequency, TF over GST control)	1.13 fold enrichment (6-mer frequency, TF over GST control)	1.22 fold enrichment (6-mer frequency, TF over GST control)	1.06 fold enrichment (6-mer frequency, TF over GST control)
